Test results: PubChem BioAssay (NCI)
Compounds without any hit were thinned out: in the full panel of roughly 83,000, 20% have a hit.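 96-well plates, one dose, 48 hours. Percent growth reported; active if below 10.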 The source made the active and inactive calls.

What was measured:
Experiment in all cases: NCI-60 one-dose screen, 48 h (100 = growth as untreated, 0 = no growth, -100 = all killed)
Conditions in all cases: 10 µM
[1] = system: NCI-H23 lung
[2] = system: NCI-H226 lung
[3] = system: NCI-H322M lung
[4] = system: HOP-62 NSCLC
[5] = system: NCI-H460 lung
[6] = system: NCI-H522 lung
[7] = system: A549/ATCC NSCLC
[8] = system: 786-0 renal
[9] = system: COLO 205 colon
[10] = system: DU-145 prostate

Measured: growth

O=C1/C(=C\c2ccccc2)CN(C(=O)c2ccccc2)C/C1=C\c1ccccc1
active: [6] -0.751% | [8] 2.68%
inactive: [1] 57.5% | [2] 37.3% | [3] 75.8% | [4] 37.1% | [5] 60.1% | [7] 61.1% | [9] 41.5% | [10] 24.6%

COc1ccc(-c2cc(/C=C/C(=O)c3cc(OC)c(OC)c(OC)c3)[nH]n2)cc1OC
active: [3] 1.57% | [4] -27% | [5] -45.7% | [6] -69.8% | [8] -57.9% | [9] -42.5% | [10] 0.588%
inactive: [1] 47.2% | [2] 63% | [7] 20.8%

Clc1ccccc1N=Cc1ccc2c(c1)OCO2
inactive: [1] 108% | [2] 105% | [3] 110% | [4] 110% | [5] 116% | [6] 80.3% | [7] 98.2% | [8] 104% | [9] 109% | [10] 112%

COc1cc(-c2nc(-c3nnc(-c4ccccc4Cl)o3)c3ccccn23)cc(OC)c1OC
inactive: [1] 91.1% | [2] 84% | [3] 88.3% | [4] 87.2% | [5] 95.4% | [6] 78.4% | [7] 72% | [8] 105% | [9] 85.4% | [10] 98.5%

COc1ccccc1CNCCCN1C(=O)c2ccc3c4c(ccc(c24)C1=O)C(=O)N(CCCN)C3=O
inactive: [2] 47.3% | [4] 18.7%
active: [1] -34.7% | [3] -30.7% | [5] -50.8% | [6] -79.1% | [7] -28% | [8] 4.32% | [9] -87.5% | [10] -95.6%

Nc1c(C(=O)Nc2ccccc2Cl)sc2nc3c(cc12)C(=O)CCC3
inactive: [1] 42.3% | [2] 75.9% | [3] 37.9% | [4] 83.3% | [5] 12.4% | [6] 32.8% | [7] 24.9% | [8] 91.1% | [10] 48.5%
active: [9] 3.38%

Cc1cn(C2CCCCO2)c(=O)nc1NO (stereo not given)
inactive: [1] 93.4% | [2] 115% | [3] 110% | [4] 110% | [5] 107% | [6] 104% | [7] 104% | [8] 103% | [9] 120% | [10] 113%

O=C(Nc1ccc(OS(=O)(=O)c2ccccc2)cc1)C12CC3CC(CC(C3)C1)C2
inactive: [1] 51.5% | [2] 60.4% | [3] 68.7% | [4] 74.4% | [5] 35.5% | [6] 50.9% | [7] 41.6% | [8] 57.5% | [10] 71.6%
active: [9] -0.16%

CC/C(=C(/c1ccc(OCCN(C)C)cc1)c1ccc(OC(=O)CCCCC(=O)c2c(C)[nH]c(/C=C3\N=C(c4ccc[nH]4)C=C3OC)c2C)cc1)c1ccccc1
inactive: [1] 86.7% | [2] 54.4% | [3] 72.2% | [4] 77.9% | [5] 61.2% | [7] 52.4% | [8] 67.4% | [9] 72% | [10] 34.2%
active: [6] 4.55%

C=C(NC(=O)C(=C)NC(=O)c1csc(C2=NC3c4csc(n4)C4NC(=O)c5csc(n5)C(C(C)(O)C(C)O)NC(=O)C5CSC(=N5)/C(=C/C)NC(=O)C(C(C)O)NC(=O)c5csc(n5)C3(CC2)NC(=O)C(C)NC(=O)C(=C)NC(=O)C(=C)NC(=O)C(C(C)C)NC2C=Cc3c(C(C)O)cc(nc3C2O)C(=O)OC4C)n1)C(N)=O (stereo not given)
active: [2] -26.3% | [4] 2.24% | [5] 1.43% | [6] -39.1% | [8] -10.4% | [9] -70.2% | [10] -23%
inactive: [1] 11.1% | [3] 45.9% | [7] 31.7%

CN(C)c1ccc(Cc2ccc(N(C)C)cc2Cl)c(Cl)c1
inactive: [1] 97% | [2] 89.4% | [3] 99.3% | [4] 105% | [5] 98.4% | [6] 80.1% | [7] 96.5% | [8] 112% | [9] 108% | [10] 103%

COc1cc(-c2cc(/C=C/C(=O)c3ccc(F)c(F)c3)[nH]n2)cc(OC)c1OC
inactive: [1] 55.9% | [2] 65.6% | [3] 74.1% | [4] 78.7% | [5] 58.1% | [6] 47.4% | [7] 36.4% | [8] 80.5% | [9] 61.4% | [10] 72.9%

CC1=C(N2CCOCC2)C(N2CCOCC2)=C(C)C(=O)C1=O
inactive: [1] 103% | [2] 98.2% | [3] 114% | [4] 93.6% | [5] 104% | [6] 99.1% | [7] 102% | [8] 102% | [9] 103% | [10] 108%

COc1cc(-c2cc(/C=C/C(=O)c3ccc(Cl)c(Cl)c3)[nH]n2)cc(OC)c1OC
inactive: [1] 101% | [2] 81.7% | [3] 62.7% | [4] 75.9% | [5] 79.4% | [6] 38% | [7] 88.3% | [8] 69.7% | [9] 78% | [10] 62.4%

COc1cc(C(=O)N2CCN(c3ccccc3OC)CC2)c(N)cc1OCCCN1CCN(c2ccccc2OC)CC1
inactive: [1] 69.8% | [2] 84.6% | [3] 100% | [4] 93.2% | [5] 108% | [6] 79.4% | [7] 92.7% | [8] 96% | [9] 85.9% | [10] 103%

CCCCCCCCN(CCCCCCCC)CCCCCCCCCN1CCCc2cc(OC)ccc21
inactive: [1] 63.4% | [2] 89.7% | [3] 95.5% | [4] 85% | [5] 102% | [6] 79.4% | [7] 97.2% | [8] 98.3% | [9] 87.8% | [10] 105%

N#CCCN(NC(=O)OCc1ccccc1)C(=O)OCc1ccccc1
inactive: [1] 107% | [2] 115% | [3] 109% | [4] 120% | [5] 103% | [6] 120% | [7] 106% | [8] 97.9% | [9] 119% | [10] 109%

Cc1cc(Nc2ccc(Cl)cc2)nc(NCCCNc2ccnc3cc(Cl)ccc23)n1
inactive: [1] 51.2% | [2] 102%
active: [3] -0.971% | [4] -22.6% | [5] -44.9% | [6] -78.8% | [7] -55.2% | [8] -98.7% | [9] -91.1% | [10] 1.28%

N=C(N)c1ccc(-c2ccc(-c3ccccc3)o2)nc1
active: [9] -13%
inactive: [1] 101% | [2] 90.4% | [3] 91.7% | [4] 91.8% | [5] 90.3% | [6] 93.8% | [7] 77.8% | [8] 90.7% | [10] 103%

CCOC(=O)N1C=CC2C=CC1C1C=CC=CC2N1C(=O)OCC (stereo not given)
inactive: [1] 108% | [2] 91% | [3] 106% | [4] 106% | [5] 103% | [6] 89.3% | [7] 94.8% | [8] 105% | [9] 117% | [10] 112%

COc1cc(OC)cc(-c2cncn2-c2ccc(-c3nc4cc(OC)cc(OC)c4s3)cc2)c1
inactive: [1] 57.5% | [2] 67.7% | [3] 82.8% | [4] 79.7% | [5] 51.3% | [6] 61.3% | [7] 45.4% | [8] 66% | [9] 79.5% | [10] 78.1%

Nc1c(C(=O)Nc2ccccc2)sc2nc3c(cc12)CCCC3
active: [9] 1.79%
inactive: [1] 38% | [2] 52.8% | [3] 56.9% | [4] 49.9% | [5] 10.9% | [6] 29.7% | [7] 21.7% | [8] 57% | [10] 11.1%

ClC(Cl)(Cl)c1nc2nccnc2[nH]1
inactive: [1] 108% | [2] 98.6% | [3] 90% | [4] 102% | [5] 102% | [6] 95.4% | [7] 101% | [8] 103% | [9] 114% | [10] 112%

Cc1ccc(NC(=O)Nc2nc3ccccc3s2)cc1NC(=O)Nc1nc2ccccc2s1
inactive: [1] 89.5% | [2] 90% | [3] 97.6% | [4] 88.3% | [5] 88.5% | [7] 42.5% | [8] 97.1% | [9] 80.6% | [10] 107%
active: [6] -33.8%

CCN1CCN(c2nc3ccccc3c3c(=O)c4ccccc4sc23)CC1
inactive: [1] 64.2% | [2] 49.5% | [3] 68.4% | [4] 39.4% | [5] 20% | [6] 35.4% | [7] 31% | [8] 47% | [9] 10.7% | [10] 33%

N#CC1=C(Nc2ccccc2Cl)SC(c2ccccc2O)NC1=O (stereo not given)
inactive: [1] 112% | [2] 120% | [3] 114% | [4] 115% | [5] 121% | [7] 56.4% | [8] 114% | [9] 121% | [10] 117%
active: [6] 1.13%

COC(=O)C(=C\c1ccc2c(c1)OCO2)/C(=C/c1ccc2c(c1)OCO2)C(=O)OC
inactive: [1] 92.4% | [2] 97.8% | [3] 96.9% | [4] 102% | [5] 112% | [6] 86% | [7] 101% | [8] 98.1% | [9] 102% | [10] 103%
